The list is not random: actives were taken first. Their share in the collection is about 3.8%.
SKOV3 invasion = ovarian cancer metastasis inhibition, 3D TME model; Potency, µM (titrated, usually from 45.8 µM), without a hit: top-dose activity change, negative = inhibition, actives largely listed as inhibitors; 46,000 tested, 0.1% active; AID 1963576; SKOV3ip1-GFP adhesion/invasion on 3D omental model, fluorescence;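 note: potency is the fitted concentration of half-maximal effect; plate controls were DMSO wells for no effect and tomatine positive control wells for full effect; nearly all actives have a fitted effect of over 65% in size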
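Adhesion/invasion was scored as fixed GFP-labeled SKOV3ip1 cell counts (488/509 nm), normalized to DMSO and tomatine controls. Cancer cells in serum-free medium, with four compound doses (0.36-46 umol/L), sat 2 hr at RT then 16 hr at 37 C on a 48 hr fibroblast/mesothelial/ECM culture.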
GPR32 ag = GPR32 (DRV1) agonism, beta-arrestin recruitment | CHO-K1 GPR32 beta-arrestin PathHunter luminescence, 90 min; zero percent set by DMSO-only wells | AID 1346428 | 48,000 tested, 2.5% active | activation, % at 76.9 µM;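 active = activation of at least 60% and not above a set upper limit, about 1 call in 100 departs from these limits; inconclusive = activation of 40% to 60%, or above that upper limit; inactive = activation under 40%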; note: 0% is about no effect
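Beta-arrestin recruitment read-out: luminescence from complemented beta-Gal in CHO-K1 GPR32 PathHunter cells, measured 1 h after detection reagent at ambient temperature following 90 min compound exposure at 37 °C; DMSO served as basal (EC0) control.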
FH mod = Identification of activators of human fumarate hydratase by quantitative high-throughput screening. Fumarate hydratase, mitochondrial (Homo sapiens), P07954. 54,000 tested, 0.22% active. FH coupled MDH/diaphorase resazurin fluorescence, 15 min. AID 1347055, 2019. Potency, µM (doses to about 79.9 µM), inactives show at the highest dose activity change, negative = inhibition, usual class: inhibitors; note: potency is the fitted concentration of half-maximal effect; % is set by controls: 0 for no effect and ±100 for the full control effect; the screen sought activators but most active calls are inhibition curves; nearly all actives have a fitted effect of over 45% in size
Target sequence (P07954 whole entry, looked up): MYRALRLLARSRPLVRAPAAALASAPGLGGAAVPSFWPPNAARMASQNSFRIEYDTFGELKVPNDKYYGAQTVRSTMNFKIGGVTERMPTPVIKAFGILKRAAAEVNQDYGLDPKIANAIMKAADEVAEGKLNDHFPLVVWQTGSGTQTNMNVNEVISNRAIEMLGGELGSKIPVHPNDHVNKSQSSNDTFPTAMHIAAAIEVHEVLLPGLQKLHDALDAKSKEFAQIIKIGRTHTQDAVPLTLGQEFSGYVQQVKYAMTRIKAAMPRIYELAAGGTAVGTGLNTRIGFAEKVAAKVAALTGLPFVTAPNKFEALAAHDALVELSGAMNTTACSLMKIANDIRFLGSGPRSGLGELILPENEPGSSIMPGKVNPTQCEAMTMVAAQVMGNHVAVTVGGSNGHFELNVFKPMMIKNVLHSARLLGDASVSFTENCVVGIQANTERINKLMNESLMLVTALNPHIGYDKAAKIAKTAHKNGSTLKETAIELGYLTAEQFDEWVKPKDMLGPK
NTMT1 inh = inhibitors of human N-terminal methyltransferase NTMT1; Q9BV86; Potency, µM (highest dose often 114 µM), for inactives: top-dose activity change, negative = inhibition, hits mostly inhibitors; AID 1645870; NTMT1 MTase-Glo SAH luminescence, purified enzyme; 59,000 tested, 2.5% active;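 note: potency is the fitted concentration of half-maximal effect; plate controls were DMSO vehicle for no effect and no enzyme for full effect; nearly all actives have a fitted effect of over 65% in size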
DYRK1A inh-1 = human DYRK1A kinase inhibition by ATP depletion readout; Potency, µM (top dose mostly 76.9 µM), inactives show top-dose activity change, negative = inhibition, usual class: inhibitors; 100 tested, 80% active; shares compounds with NTMT1 inh; recombinant DYRK1A, Kinase-Glo ATP depletion luminescence; AID 2705
CLK4 inh-1 = confirmation of human CLK4 kinase inhibitors, SAR round 2; shares compounds with NTMT1 inh; recombinant Clk4, Kinase-Glo ATP luminescence, 4.5 h; Potency, µM (titrated, usually from 76.9 µM), for inactives: at the highest dose activity, negative = inhibition, usual class: inhibitors; 90 tested, 90% active; AID 493204
CLK4 inh-2 = blocks human CLK4 kinase in radiometric assay; shares compounds with NTMT1 inh; Reaction Biology kinase assay, 10 uM ATP; Potency, µM, hits mostly inhibitors; 65 tested, 100% active; calls by dose curve
DYRK1A inh-2 = DYRK1A kinase inhibition; shares compounds with NTMT1 inh; Reaction Biology kinase assay, 10 uM ATP; Potency, µM, most hits filed as inhibitors; 65 tested, 90% active;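 active = compounds that showed inhibition of Dyrk1a and received a fitted potency; inactive = compounds that showed no inhibition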
CLK2 RBC = blocks human CLK2 kinase in radiometric assay; shares compounds with NTMT1 inh; Reaction Biology kinase assay, 10 uM ATP; Potency, µM, most hits filed as inhibitors; 65 tested, 90% active;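 active = compound that inhibits Clk2 kinase in the dose series, with an IC50 potency reported; inactive = no inhibition seen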
CLK3 RBC = CLK3 kinase inhibition; AID 504428; recombinant CLK3 kinase assay, 10 uM ATP; 65 tested, 40% active; shares compounds with NTMT1 inh; Potency, µM, most hits filed as inhibitors;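 active = compounds that inhibited Clk3 enough in the ten-dose series to give a half-maximal potency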
DYRK1B inh = blocks human DYRK1B kinase activity. Potency, µM, actives largely listed as inhibitors. Recombinant Dyrk1b kinase assay, 10 uM ATP. 65 tested, 80% active. shares compounds with NTMT1 inh;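 active = compounds whose dose response shows an inhibitor phenotype against the kinase Dyrk1b; inactive = compounds showing no inhibitor phenotype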
CLK1 inh = blocks human CLK1 kinase activity | shares compounds with NTMT1 inh | recombinant Clk1 kinase assay, 10 uM ATP | Potency, µM, usual class: inhibitors | 65 tested, 90% active | AID 504430;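 active = compounds that block the splicing kinase Clk1 enough to give a fitted half-inhibition concentration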
Sfp PPTase inh = inhibitors of Bacillus subtilis Sfp PPTase, optimization followup | shares compounds with NTMT1 inh | purified Sfp PPTase enzyme activity, qHTS | Potency, µM (titrated, usually from 114 µM), for the others: top-dose activity change, negative = inhibition, usual class: inhibitors | 230 tested, 78% active | AID 540350
HM489 growth = reduces growth of B. subtilis HM489 strain | shares compounds with NTMT1 inh | AID 540353 | Potency, µM (titrated, usually from 114 µM), for inactives: at the top dose activity change, negative = inhibition, hits mostly inhibitors | B. subtilis HM489 (acpS-) growth, BacTiter-Glo, 5 h | 220 tested, 50% active
Sfp PPTase gel = inhibits B. subtilis Sfp PPTase in gel assay. shares compounds with NTMT1 inh. purified Sfp PPTase, gel-based product detection. Potency, µM (series often up to 250 µM), without a hit: at the top dose activity change, negative = inhibition, hits mostly inhibitors. 220 tested, 54% active. AID 540355
Sfp SAR2 = inhibits B. subtilis Sfp PPTase in second SAR round; shares compounds with NTMT1 inh; purified Sfp enzyme, PPTase activity, qHTS; Potency, µM (top dose mostly 57.1 µM), for inactives: at the top dose activity change, negative = inhibition, actives largely listed as inhibitors; 230 tested, 87% active; AID 602370
HSD17B4 inh = HSD17B4 (human) inhibition, HPGD counter-screen; shares compounds with NTMT1 inh; purified HSD17B4, estradiol/NAD+, NADH fluorescence; Potency, µM (top dose mostly 57.1 µM), inactives show at the highest dose activity change, negative = inhibition, usual class: inhibitors; 230 tested, 10% active
ALDH1A1 counter = ALDH1A1 (human) inhibition, HPGD counter-screen. shares compounds with NTMT1 inh. recombinant ALDH1A1, NADH fluorescence, propionaldehyde/NAD+. Potency, µM (series often up to 57.1 µM), without a hit: top-dose activity change, negative = inhibition, actives largely listed as inhibitors. 230 tested, 93% active
NNMT counter = blocks human NNMT methyltransferase. 120 tested, 10% active. NNMT MTase-Glo luminescence, SAH detection. shares compounds with NTMT1 inh. AID 1645878. Potency, µM (top dose mostly 57.1 µM), for inactives: at the highest dose activity, negative = inhibition, hits mostly inhibitors
Target sequence (P40261 whole entry, looked up): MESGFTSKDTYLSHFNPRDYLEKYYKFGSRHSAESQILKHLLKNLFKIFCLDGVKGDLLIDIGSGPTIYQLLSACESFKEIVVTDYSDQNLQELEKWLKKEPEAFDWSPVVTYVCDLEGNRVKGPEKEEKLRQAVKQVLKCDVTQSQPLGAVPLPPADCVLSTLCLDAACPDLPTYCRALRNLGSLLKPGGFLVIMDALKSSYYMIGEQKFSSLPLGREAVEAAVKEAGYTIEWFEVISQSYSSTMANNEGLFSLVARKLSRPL
* marks the source's active call; other numbers are inactive results; i = inactive; ? = inconclusive; / = no result given; [ ] = dose if it differs, or a comment. Unless noted, calls come from the whole dose curve; as a rule, active = well fitted curve in the direction sought with a large enough effect; inconclusive = small, poorly fitted or top-dose-only effect, or another doubt; inactive = no such curve, though single readings can be large; an effect the other way counts as inactive or inconclusive.

SMILES	SKOV3 invasion	GPR32 ag	FH mod	NTMT1 inh	NNMT counter	others
COc1cc(OC)c(NC(=O)c2c(C)oc3ncn(C)c(=O)c23)cc1Cl	8%	12	-5%	-15%	/
N#Cc1ccc(Nc2nc(-c3ccc(O)cc3O)cs2)cc1C(F)(F)F	/	/	?	?	-28%
Cc1cc(O)c(C(c2cccc(F)c2)N2CCC(C)CC2)c(=O)n1Cc1ccco1 (stereo not drawn)	-7%	-10	-6%	-20%	/
CCN1CCN(C(=S)c2ccc(O)cc2)CC1	/	/	/	-21%	/	Sfp PPTase inh=19µM*;HM489 growth=-26%;Sfp PPTase gel=?;Sfp SAR2=18µM*;HSD17B4 inh=-18%;ALDH1A1 counter=?
O=C(Nc1cccnc1)c1cccs1	/	/	/	-6%	/
CCCSc1ncc(Cl)c(C(=O)N(Cc2cccc(Cl)c2)C2CCS(=O)(=O)C2)n1 (stereo not drawn)	i	-33	-21%	15%	/
O=C(CSc1nc(=O)n(CCN2CCOCC2)c2c1CCC2)Nc1cccc(Cl)c1	-7%	-11	-8%	-4%	/
COc1c/c(=C2\C=c3ccccc3=N2)[nH]/c1=C/c1[nH]c(C)cc1C	/	/	/	/	?
COc1ccc(NC(=O)c2cnc(N3CCOCC3)c3ccccc23)cc1OC	2%	-9	-19%	1%	/
Cc1cc(N2CCOCC2)cc2[nH]c(-c3c(NC[C@@H](O)c4cccc(Cl)c4)cc[nH]c3=O)nc12	?	/	?	?	?
O=C(O)c1ccc(-c2ccc3ncnc(NCc4nccs4)c3c2)o1	/	/	/	0%[57.5 µM]	/	CLK4 inh-1=0.92µM*;CLK4 inh-2=1.9*;DYRK1A inh-2=41µM*;CLK2 RBC=27µM*;CLK3 RBC=i;DYRK1B inh=18µM*;CLK1 inh=39µM*
c1csc(CCNc2ncnc3ccc(-c4ccc5c(c4)OCO5)cc23)c1	/	/	/	?	/	DYRK1A inh-1=0.065µM*
O=c1cc(N2CCN(c3cccc(C(F)(F)F)c3)CC2)[nH]c(=O)n1C1CCCCC1	/	/	0%	7%[57.5 µM]	/
Cc1cccc(C)c1NC(=O)CSc1nc2ccccc2c2nc(CCc3c(C)n[nH]c3C)nn12	2%	-13	-2%	-3%	/
COc1cccc(C(=O)NCCc2sc(-c3cccc(C)c3)nc2C)c1	8%	20	-20%	10%	/
Cc1cc(-c2nnc3n2CCCCC3)c(C)n1-c1cccc(C(F)(F)F)c1	/	/	/	10%	/	HSD17B4 inh=10%;ALDH1A1 counter=?
Cc1ccc(-n2nc(C(=O)N3CCN(c4cccc(C(F)(F)F)c4)CC3)c(=O)n(C)c2=O)cc1	-1%	-6	-28%	?	/
Cc1cccc(Nc2nc(-c3ccncc3)cs2)c1	?	/	-2%	2.5µM*	8.9µM*
C[C@]12C=CC(=O)N[C@@H]1CC[C@H]1[C@H]3CC[C@@H](C(=O)Nc4cc(C(F)(F)F)ccc4C(F)(F)F)[C@@]3(C)CC[C@@H]12	-6%	/	12%[53.3 µM]	-6%[57.5 µM]	/
Cc1ccc(Nc2c(-c3ccccc3O)nc3cc(C)ccn23)cc1	-2%	-13	-20%	11%	/
CC1CCN(c2nc3c(S(=O)(=O)c4ccc(Cl)cc4)nnn3c3ccsc23)CC1	i	1	-10%	6%	/
CN(C)c1cccc(C(=O)N2CCC(c3ccncc3)CC2)c1	12%	17	6%	4%	/
CCn1cc(C(=O)N2CCN(c3cc(Cl)ccc3C)CC2)c(=O)c2cc(S(=O)(=O)N3CCCCC3)ccc21	5%	0	?	27%	/
CNC(=O)c1ccccc1Nc1cc(Nc2ccc(N3CCOCC3)cc2OC)ncc1C(F)(F)F	/	/	-10%	-1%[57.5 µM]	?

Source: PubChem
